The source of these data is PubChem BioAssay (NCI).

The panel holds about 83,000 compounds, 20% with a hit somewhere; the sample as a whole holds those more often.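 In brief: 96-well plates, 48 h treatment, single concentration, percent growth endpoint.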 Activity calls are given as the source filed them.

In the test the test system is NCI-H522 lung. Kind of test: NCI-60 one-dose screen, 48 h (100 = growth as untreated, 0 = no growth, -100 = all killed). The following applies: 10 µM unless noted. Here is the method:
Growth inhibition of the NCI-H522 human Non-Small Cell Lung tumor cell line is measured as a screen for anti-cancer activity. Cells are grown in 96 well plates and exposed to the test compound for 48 hours. Compounds are tested at a single concentration, which is 10^-5 M for most compounds. The reported endpoint is percent growth (GI% or GIPRCNT), where numbers from 0 - 100% represent growth inhibition, and numbers from -100% - 0 represent cell death. For example, a value of 40 represents 60% growth inhibition. A value of 0 means no net growth occurred over the course of the experiment. A value of -40 indicates 40% of cells at the beginning of the experiment died by the end of the experiment. A value of -100 means all cells are dead at the end of the experiment.
NCI-60 Human Tumor Cell Lines Screen was performed using the standard one-dose NCI protocol, which is described in more detail at https://dtp.cancer.gov/discovery_development/nci-60/default.htm.
Compounds with GIPRCNT values below 10 were considered active. Activity score was based on GIPRCNT using the following formula: […]
Score is 0 for GIPRCNT values of 100 or above, 50 for GIPRCNT values of 0, and 100 for GIPRCNT values of -100.
Consider `O=C(CCCSc1nc(-c2ccccc2)cc(-c2ccccc2)n1)NO`, for which the growth was -9.12% (active).

In the case of `CCCCCCCCCCCCNC(=S)N/N=C/c1ccccc1O`, the growth was 78.1% (inactive).

Regarding `C#CCNC(=O)CC[C@]1(C)[C@H]2CC[C@@H]3[C@@H]([C@@](C)(O)CCC=C(C)C)CC[C@@]3(C)[C@]2(C)CC[C@H]1C(=C)C`, the growth was -73.1% [100 µM] (active).

Turning to `Cc1cc[n+](CCCCCCCCCC[n+]2ccc(C)cc2)cc1`, the growth was 91.6% (inactive).

Turning to `O=c1c2c3c(sc2n2cnnc2n1Cc1ccccc1)CCCC3`, the growth is 79.2% (inactive).

On to `Cn1cc(-c2noc(-c3cn(C)c4ncccc34)n2)c2cc(Cl)ccc21`, for which the growth is 7.71% (active).

With `CCOC(=O)c1cc(C#N)n2ncc3ccccc3c12`, the growth was 93.3% (inactive).

On to `O=C(N=c1n(-c2ccccc2)nc2n1CCN2C1=NCCN1C(=O)c1ccc(Cl)cc1)c1ccc(Cl)cc1`, for which the growth is 64.2% (inactive).

Turning to `CC[C@]12C=CCN3CC[C@@]4(c5ccc(OC)cc5N(C)[C@H]4[C@@](O)(C(=O)OC)[C@@H]1OC(=O)CCC(=O)O[C@H]1CC[C@H]4[C@@H]5CCC6=CC(=O)CC[C@@H]6[C@H]5CC[C@]14C)[C@@H]32`, the growth is 3.35% [100 µM] (active).

On to `Nc1ccc(NC(=O)c2ccccc2)c2c1C(=O)c1ccccc1C2=O`, for which the growth was 111% (inactive).

For the compound `N#CC1C(=O)NC(c2ccccc2[N+](=O)[O-])c2sc3c(F)cccc3c21` (stereo not given), the growth was 88.6% (inactive).

As to `Cn1cc(-c2noc(-c3cn(C)c4ncc(F)cc34)n2)c2cc(Br)ccc21`, the growth is 74.8% (inactive).

As to `O=C(N[C@@H]1CCCc2ccccc21)[C@H](CCC(=O)N1CCN(C2CCCCC2)CC1)N1C(=O)[C@@H](N2C(=O)OC[C@@H]2c2ccccc2)[C@H]1/C=C/c1ccccc1`, the growth was 52.3% (inactive).

On to `O=C(N/N=C/c1c(Cl)cccc1Cl)c1cccc(Nc2ccnc(C(F)(F)F)c2)c1`, for which the growth was 87% (inactive).

As to `COC(=O)[C@@H](NC(=O)NC(=O)NC(=O)CI)C(C)C`, the growth was -85.9% (active).

Take `Cc1ccc(NC(=O)N[C@@H](Cc2cc(F)cc(F)c2)C(=O)N[C@@H]2C(=O)N3CCC[C@H]3C(=O)N3CCCC[C@H]3C(=O)N[C@@H](C)C(=O)N3C[C@H](C)C[C@H]3C(=O)O[C@H]2C)cc1`: the growth was 31.8% (inactive).

On to `CCCCCN(CCCCC)CCCCCCCCN1CCCc2ccccc21`, for which the growth is 34.6% (inactive).

As to `CCc1cccc(Cl)c1`, the growth is 92.9% (inactive).

Consider `N#C/C(C(=O)c1ccccc1)=C1/C(=O)Nc2ccc(Br)cc21`, for which the growth is 99.1% (inactive).

With `CS(=O)(=O)c1cccnn1`, the growth is 82% (inactive).

Take `Cc1ccc(C2=C/C(=C/c3ccc(Br)cc3)C(=O)N2CCc2ccc(S(N)(=O)=O)cc2)cc1`: the growth was 89% (inactive).

In the case of `C#C[C@]1(O)CC[C@H]2[C@@H]3CC=C4c5nc(N)sc5CC[C@]4(C)[C@H]3CC[C@@]21C`, the growth was 56.6% (inactive).

Turning to `COC(=O)[C@]12CCC(C)(C)C[C@H]1C1=CC[C@@H]3[C@@]4(C)C/C(=C/c5cccnc5)C(=O)C(C)(C)[C@@H]4CC[C@@]3(C)[C@]1(C)CC2`, the growth was -72.9% [100 µM] (active).

In the case of `Cc1nc(Cl)cc(N(c2cc(Cl)nc(C)n2)c2ncc(C(=O)Nc3c(C)cccc3Cl)s2)n1`, the growth is 53.7% (inactive).

For the compound `O=C(CCN1CCCCC1)c1ccc2ccccc2c1`, the growth was 93.5% (inactive).

For `C[C@H]1[C@H](C)CC[C@]2(COC(=O)CCC(=O)O)CC[C@]3(C)C(=CC[C@@H]4[C@@]5(C)CCCNC(C)(C)[C@@H]5CC[C@]43C)[C@H]12`, the growth is 53.5% [100 µM] (inactive).

With `CCOC(=O)c1nc2c3ccccc3ccn2c1C(=O)OC`, the growth was 90.6% (inactive).

In the case of `O=C1CN(Cc2ccc(C(=O)NO)cc2)C(=O)[C@@H](Cc2ccccc2)N1`, the growth is 98.2% (inactive).

For `Nc1nc(Nc2ccccc2)c2ncn(Cc3ccc4c(c3)OCO4)c2n1`, the growth is 43.8% (inactive).

Regarding `COc1c(C(C)=O)c(OCCCCOc2c(C(C)=O)c(OC)c3ccoc3c2OC)c(OC)c2occc12`, the growth was -7.73% (active).

`Nc1nc(SCc2cccc([N+](=O)[O-])c2)c2[nH]cnc2n1`: the growth is 81.1% (inactive).

As to `O=C1COCCN1c1ccc(Nc2nc(Cl)nc(N3CCOCC3)n2)cc1`, the growth is 68.2% (inactive).

Consider `O=C(O)CC1CCCCC1c1ccccc1` (stereo not given), for which the growth is 90.1% (inactive).

`Nc1nc(Cl)c2ncn(Cc3cc4c(cc3I)OCO4)c2n1`: the growth is 14.7% (inactive).

For the compound `O=C(NCCO)c1cccnc1`, the growth is 73% (inactive).

As for `C=C(C)[C@@H]1CC[C@]2(C(=O)OC)CC[C@]3(C)[C@H](CC[C@@H]4[C@@]5(C)CC/C(=N\OCCC(=NCCC#N)NOCCC#N)C(C)(C)[C@@H]5CC[C@]43C)[C@@H]12`, the growth was 13.4% [100 µM] (inactive).

With `COc1cc(-c2nc(SCCC(C)C)nc(Nc3ccccc3)c2C#N)cc(OC)c1OC`, the growth is 80.6% (inactive).

Regarding `COc1ccc2c(c1)C(C)Cc1c(ncnc1-n1cnc3ccccc31)N2C` (stereo not given), the growth was -18.9% (active).

On to `O=C(O)c1cn(C2CC2)c2cc(N3CCN(Cc4c(O)ccc5ccccc45)CC3)c(F)cc2c1=O`, for which the growth was 19.7% (inactive).

With `O=c1[nH]c(CN2CCN(c3cccc(Cl)c3)CC2)nc2cc(Cl)ccc12`, the growth is 66.6% (inactive).
